Source: PubChem (National Center for Advancing Translational Sciences (NCATS))
hERG WT inh = blocks the wildtype human KCNH2 potassium channel. actives 0.37% (n = 340,000). activity change, % at 1.84 µM. AID 720551. U2OS, BacMam KCNH2, thallium flux FluxOr; stronger effect = lower value;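 active = maximum activity change below -70%; inconclusive = maximum activity change between -70% and -50%; inactive = maximum activity change above -50%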
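U2OS cells transduced with wild-type KCNH2 virus are loaded with FluxOr dye for 45 min, and thallium flux is measured in kinetic reads before and after stimulation buffer. Rate constants are normalized to DMSO controls.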
CtBP-E1A inh = inhibitors of CtBP/E1A interaction. AlphaScreen GST-E1A/His-CtBP binding, 1536-well; stronger effect = lower value. activity change, % (no concentration beside the values). actives 0.49% (n = 340,000). AID 651724
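Protein mix (5X: 125 nM each GST-E1A, His-CtBP) was incubated with pinned compound 2 h at 37 deg C in dark, in 50 mM Tris pH 8.0 buffer with 300 mM NaCl. Glutathione donor and nickel acceptor beads followed; AlphaScreen signal read after 1 h.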
Six1-Eya2 blk = blocks human Six1 binding to Eya2; AID 651725; activity change, % (concentration not given with the values); Q15475+O00167; AlphaScreen GST-Six1/His-Eya2 binding, biochemical; stronger effect = lower value; actives 0.56% (n = 360,000)
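AlphaScreen luminescence read after one hour at 37 °C in darkness. Pin-transferred compounds met GST-Six1 and His-Eya2 protein (5X stock 250 nM/500 nM) plus glutathione donor and Ni-chelate acceptor beads (5X, 50 ug/mL).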
KCNH2 3.1 inh = blocks the human KCNH2 3.1 channel isoform; actives 0.95% (n = 340,000); activity change, % (tested at about 1.8 µM); AID 720553; U2OS KCNH2 3.1, thallium flux FluxOr; stronger effect = lower value;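 active = maximum activity change below -70%; inconclusive = maximum activity change from -70% to -50%; inactive = maximum activity change above -50%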;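 note: thallium influx rate constant from kinetic fluorescence after stimulation buffer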
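Normalized rate constant (relative to positive and negative DMSO controls) derived from a 2 min kinetic fluorescence read after stimulation; U2OS cells expressing the 3.1 isoform via virus at 1.77 x 10^8 /mL.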
KDM4E inh = inhibitors of human JMJD2E histone demethylase; B2RXH2; AID 2147; actives 1.6% (n = 230,000); Potency, µM (top dose mostly 57.1 µM), for inactives: top-dose activity change, negative = inhibition, usual class: inhibitors; JMJD2E catalytic domain, FDH-coupled NADH fluorescence (FDH is formaldehyde dehydrogenase);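 note: potency is the fitted concentration of half-maximal effect; 0% = wells with enzyme and -100% = buffer wells without enzyme; nearly all actives have a fitted effect of over 50% in size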
Target sequence (B2RXH2 1-337 limits assumed): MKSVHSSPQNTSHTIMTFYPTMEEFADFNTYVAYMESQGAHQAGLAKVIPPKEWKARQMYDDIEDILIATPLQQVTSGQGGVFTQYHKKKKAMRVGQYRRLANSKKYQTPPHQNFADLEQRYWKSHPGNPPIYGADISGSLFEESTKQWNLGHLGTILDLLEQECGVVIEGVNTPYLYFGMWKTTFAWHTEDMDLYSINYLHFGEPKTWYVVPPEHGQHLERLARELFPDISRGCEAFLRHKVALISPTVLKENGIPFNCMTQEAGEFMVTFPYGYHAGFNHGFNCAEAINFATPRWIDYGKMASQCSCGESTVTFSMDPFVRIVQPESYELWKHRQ
* = called active by the depositor; ? = inconclusive; . = no result shown. In the library only some 2% were active in any assay of this set; here they are far more common. Cut-off read from the data, not from the text of the source, unless noted: active = activity change below about -65%; inconclusive = mostly about -30% to -63%; inactive = weaker than that. Unless noted, % is set by controls: 0 for no effect and ±100 for the full control effect.

SMILES | hERG WT inh | CtBP-E1A inh | Six1-Eya2 blk | KCNH2 3.1 inh | KDM4E inh
Cc1cc(-c2nn(-c3ccccc3F)cc2CN2CCC(O)CC2)c(C)s1 | -9.6 | -10.8 | -5.8 | 2.8 | -5.1%
Cc1ccc(NC(=S)c2ccncc2)c(C)c1 | -5.1 | . | 1.3 | 5.3 | .
CCOC(=O)c1c(N)n(-c2ccc(N)cc2)c2nc3ccccc3nc12 | 0.7 | -10.6 | -9.6 | -3.4 | 17.8µM*
CC1Oc2ccccc2C=C1/C=N/Nc1ccc(C(=O)O)cc1 (stereo unspecified) | 6.2 | 1.6 | -1.4 | 15.6 | ?
COc1ccc(Cl)cc1NC(=O)c1cc(-c2ccccc2O)n[nH]1 | -8.2 | 8.1 | -1.5 | -3.7 | -2.9%
O=C(Nc1ccc(S(=O)(=O)NCc2cccnc2)cc1)c1ccco1 | 26.2 | 3.9 | -0.8 | -9.3 | ?
CC(=O)Nc1ccccc1-c1ccccc1[N+](=O)[O-] | -7.1 | 2.9 | -2.9 | 10.7 | .
CCC(C)C(=O)Nc1ccc(S(=O)(=O)Nc2nccs2)cc1 (stereo unspecified) | 2.0 | . | -5.6 | -3.3 | .
CCC(=O)NC(c1ccccc1OC)c1ccc2cccnc2c1O (stereo unspecified) | -18.9 | ? | -88.4* | -10.1 | 25.1µM*
Oc1ccc(N=Nc2ccccc2-c2nn[nH]n2)c(O)c1 | -0.9 | . | -85.5* | -7.4 | .
COc1ccc(-c2nc(C#N)c(NCCCN3CCOCC3)o2)cc1 | -24.1 | -2.5 | 3.7 | 8.4 | 5.01µM*
Clc1ccc(CN2CCN(c3ncnc4scc(-c5cccs5)c34)CC2)cc1 | -45.9 | -21.6 | -12.9 | -82.8* | -8.1%
C/C(=N\Nc1ncnc2sc(C)c(C)c12)c1ccccn1 | -73.0* | -94.0* | -73.4* | -7.7 | .
O=C(C1CCC(=O)N(C2CCCC2)C1)N1CCN(c2ccc(Cl)cc2)CC1 (stereo unspecified) | -0.8 | 4.6 | 2.0 | -1.6 | .
Cc1ccc(-c2nnn(CC(=O)N(CC(=O)NC3CCCC3)c3cccc(F)c3)n2)o1 | -5.8 | 3.8 | 7.0 | -5.8 | .
O=C1CSC(=S)N1/N=C/c1c(F)cccc1F | -12.3 | ? | -20.1 | -14.9 | .
O=C(NCc1ccccc1)c1onc(CSc2ccc(Cl)cc2)c1C(=O)NCc1ccccc1 | 4.5 | . | -9.2 | -13.8 | 4.1%
COc1ccc(C(C)=O)cc1COC(=O)C(CO)NS(=O)(=O)c1ccc(Br)cc1 (stereo unspecified) | 9.3 | 3.3 | -14.1 | -79.1* | 2.6%
O=c1c2ccccc2nc(/C=C/c2cccnc2)n1CCc1ccccc1 | -2.0 | 1.9 | -14.0 | -2.0 | 15.8µM*
CN(C)c1ccc(C=c2c3cc([N+](=O)[O-])ccc3n3c2cc(-c2ccccc2)[n+]3C)cc1 | 5.3 | 5.7 | -80.4* | 6.2 | .
Oc1cccc(NC(=S)N=Nc2c(O)[nH]c3ccccc23)c1 | -14.5 | -68.5* | ? | -21.3 | ?
COc1ccc(-c2nc(Cn3c(SCc4ccc(F)cc4)nc4ccncc43)c(C)o2)cc1OC | -33.3 | 6.0 | -9.9 | -1.7 | ?
COc1cc(NC(=O)C/C(C)=N/NC(=O)c2cccc(O)c2)c(OC)cc1Cl | -4.2 | ? | ? | -6.7 | -14.4%
COc1cccc(CN2CCCN(S(=O)(=O)c3ccc(Br)cc3)CC2)c1 | -88.5* | -8.5 | -7.3 | 4.1 | 1.0%
CC1=Nc2ccccc2/C1=C/c1sc(=S)n(-c2cccc(C(=O)O)c2)c1O | 2.0 | -67.4* | ? | -38.8 | -6.9%
SMILES | hERG WT inh | CtBP-E1A inh | Six1-Eya2 blk | KCNH2 3.1 inh | KDM4E inh
CSc1nsc(SC)c1NC(=O)N1CCCCC1 | -3.0 | -1.0 | 7.3 | 3.4 | -3.0%
CCOc1cccc(N2CCN(CCNC(=O)Nc3ccc(C)cc3)CC2)c1C | 6.3 | -0.4 | -7.3 | -93.4* | .
O=C(CCCn1c(=S)[nH]c2cc3c(cc2c1=O)OCO3)NCCc1ccc(Cl)cc1 | 5.8 | -20.2 | 8.5 | 5.6 | .
CCN(CC)S(=O)(=O)c1cc(NC(=O)COC(=O)c2ccc(NC(=O)CC#N)cc2)ccc1C | -6.3 | -6.5 | -7.3 | 0.0 | 3.98µM*
Oc1c(Br)cc(Br)cc1CNc1cccc2cccnc12 | -8.0 | . | -27.1 | -9.3 | .
CCCCC(=O)NC(c1ccc(C(C)C)cc1)c1ccc2cccnc2c1O (stereo unspecified) | -9.0 | -22.4 | -23.8 | -12.3 | .
N=C1C(c2ccccc2)=C(O)CN1NC(=O)c1ccccc1 | -2.7 | 2.8 | 9.9 | 1.4 | 1.9%
O=C(Oc1c(CN2CCOCC2)cc(Cl)c2cccnc12)c1ccccc1Br | -6.6 | -68.9* | -94.0* | 1.1 | ?
Nc1c(Cl)ncnc1N/N=C/c1ccc2ccccc2n1 | 1.5 | -79.5* | -80.4* | -23.4 | ?
COc1ccc(/C=C/c2cc(C(=O)O)c3ccccc3n2)cc1 | -14.6 | 3.5 | 6.5 | 12.3 | ?
CC(C)C[C@@H](COc1ccccc1)N1CCN(CCc2ccccc2)CCC1=O | -20.4 | -6.6 | -12.0 | -95.7* | .
CCC(=O)NC(c1ccc(OC)cc1)c1c(O)ccc2ccccc12 (stereo unspecified) | -10.1 | . | 0.8 | 10.2 | ?
O=C(c1ccccc1)c1ccc(OCC(O)CN2CCN(Cc3ccccc3)CC2)cc1 (stereo unspecified) | -19.0 | -9.2 | -11.4 | -84.9* | 3.0%
c1cnc2ccc3ncccc3c2c1 | -3.7 | -2.7 | -0.5 | 23.8 | 17.8µM*
Clc1ccc(OCCCN2CCc3ccccc3C2)c(Br)c1 | 43.8 | . | -2.3 | -15.4 | .
CNc1oc(-c2ccccc2)nc1C#N | -2.9 | -4.1 | -3.5 | -81.3* | ?
CCC(Oc1ccccc1)C(=O)OCC(=O)Nc1sccc1C(N)=O (stereo unspecified) | 3.6 | 0.0 | -0.5 | 21.9 | .
c1ccc2c(c1)ccc1ncccc12 | -15.7 | -20.5 | -2.5 | 7.6 | -22.4%
Oc1ccc(Cl)cc1C1=NNC(c2cc(Br)cc3c2OCOC3)C1 (stereo unspecified) | -2.6 | -18.2 | -1.5 | 5.5 | ?
O=C(c1cccc(S(=O)(=O)N2CCN(c3ccccc3)CC2)c1)N1CC=C(c2ccccc2)CC1 | -2.6 | -22.5 | -3.1 | 1.2 | .
O=C(N/N=C/C=C\c1ccco1)c1ccccn1 | 4.9 | 10.0 | -88.0* | 15.8 | ?
O=C(O)C1C2C=CC(C2)C1C(=O)Nc1cccc(Cl)c1 (stereo unspecified) | -17.1 | 13.5 | 8.9 | -13.8 | .
Cc1cccc[n+]1C1C(c2ccc([N+](=O)[O-])cc2)C(C#N)=C(C(=C=[N-])C#N)NC1(O)C1CC1 (stereo unspecified) | 0.9 | . | -11.9 | -4.1 | 12.6µM*
O=S(=O)(Nc1cccc2c1CCCC2)c1ccc(Cl)cc1 | -5.6 | 0.8 | 2.9 | -70.8* | ?
N=c1c(C(=O)NCCc2ccccc2)cc2c(=O)n3ccccc3nc2n1Cc1ccco1 | -20.8 | -2.4 | 0.1 | -27.0 | .
Cn1c(SCC(=O)O)nnc1-c1ccc(NC(=O)c2ccc(Cl)c(Cl)c2)cc1 | -127.3* | -10.2 | -0.4 | -16.3 | -2.9%
